# According to PubChem BioAssay (NCATS):
# Results filed as inconclusive are left out. Where a call stands in place of a potency, no number is given. The source made the active and inactive calls. The call rests on the fitted dose curve.
# Target: Cytochrome P450 1A2 (Homo sapiens) (UniProt P05177)
# Assay: p450-cyp1a2 (AID 410)
# Details: recombinant CYP1A2, luciferin-ME demethylation, luminescence; series mostly up to 57 µM
# Method in brief: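 20nM CYP1A2, 100uM Luciferin-ME (=Km), 100mM KPO4; cpd 10 min RT; +NADPH regen, 60 min RT; stop/detect 20 min; luminescence. Normalized to furafylline 57 uM = full inhibition.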
# Potency means the concentration at half of the fitted maximal effect.
# Cytochrome P450 1A2 (Homo sapiens), sequence (P05177 whole entry, looked up): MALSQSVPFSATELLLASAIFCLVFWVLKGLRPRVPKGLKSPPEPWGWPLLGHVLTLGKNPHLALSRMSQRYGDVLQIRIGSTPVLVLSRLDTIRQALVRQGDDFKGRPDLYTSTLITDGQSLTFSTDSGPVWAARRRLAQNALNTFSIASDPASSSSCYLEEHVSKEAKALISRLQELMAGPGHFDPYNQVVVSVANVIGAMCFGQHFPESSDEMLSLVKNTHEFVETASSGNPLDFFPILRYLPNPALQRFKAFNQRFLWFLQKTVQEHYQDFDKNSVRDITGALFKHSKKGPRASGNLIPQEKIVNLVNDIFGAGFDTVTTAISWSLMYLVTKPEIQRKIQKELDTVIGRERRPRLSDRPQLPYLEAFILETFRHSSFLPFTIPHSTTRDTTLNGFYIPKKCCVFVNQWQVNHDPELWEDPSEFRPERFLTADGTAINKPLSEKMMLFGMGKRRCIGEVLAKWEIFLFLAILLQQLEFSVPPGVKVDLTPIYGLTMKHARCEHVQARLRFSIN
row,Structure (SMILES),Potency
1,COC(=O)N1CCC2(CCCN(Cc3ccccc3OC)C2)CC1,inactive
2,Cc1noc(C)c1C(=O)N1CCC[C@@]2(CCN(Cc3ccccc3)C2)C1,inactive
3,O=S(=O)(c1ccccc1)N1CCC2(CCCN(c3ncccn3)C2)CC1,15.8 µM (active)
4,COc1ccc(NC(=O)N2CCCC3(CCNCC3)C2)cc1,inactive
5,COc1ccc(NC(=O)N2CC3(CCN(C(C)=O)CC3)C2)cc1,inactive
6,CC(=O)N1CCC2(CC1)CN(c1ccccc1)C2,inactive
7,COc1ccccc1CN1CC[C@@]2(CCCN(C(=O)c3cccn3C)C2)C1,inactive
8,Cn1cccc1C(=O)N1CCC[C@@]2(CCN(Cc3cc(C(F)(F)F)cc(C(F)(F)F)c3)C2)C1,inactive
9,COc1ccccc1CN1CC[C@@]2(CCCN(C(C)=O)C2)C1,inactive
10,COc1ccccc1CN1CC[C@@]2(CCCN(S(C)(=O)=O)C2)C1,inactive
11,O=C(c1csnn1)N1CCC2(CC1)CN(c1ccccc1)C2,inactive
12,COc1ccc(NC(=O)N2CC[C@@]3(CCCN(C(=O)c4cnccn4)C3)C2)cc1,inactive
13,CC(C)CN1CC[C@@]2(CCCN(C(=O)c3csnn3)C2)C1,inactive
14,CC(=O)N1CCC2(CC1)CCN(C(=O)Nc1cccc(F)c1)CC2,inactive
15,O=C(c1cnccn1)N1CCC2(CCCN(c3ccccc3)C2)CC1,inactive
16,O=C(c1ccncc1)N1CCC2(CC1)CCN(C(c1ccccc1)c1ccccc1)CC2,12.6 µM (active)
17,COCC(=O)N1CCC[C@@]2(CCN(C(=O)Nc3cccc(F)c3)C2)C1,inactive
18,CC(C)NC(=O)N1CCCC2(CCN(C(=O)c3cccc(F)c3)CC2)C1,inactive
